Assay results taken from PubChem BioAssay.
Results filed as inconclusive are left out. Active and inactive are the calls of the source.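 The calls were made as follows, unless noted: active = GFP response, as percent of the DMSO control, above the screen-wide mean plus 3 SD, about 139; inconclusive = no response measured because the compound's own fluorescence interfered; inactive = the rest.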

Experiments:
[1] = yeast TOR pathway RPL19A-GFP modulators, primary screen, cell-based, S. cerevisiae, multiplex flow cytometry (AID 1862; in the data active = percent of DMSO control GFP below about 86%;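 also: lower values mimic rapamycin by blocking the RPL19A rise seen in DMSO cells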); settings: S. cerevisiae RPL19A-GFP strain, flow cytometry fluorescence, 3 h; at 10 µM; stronger effect = lower value
[2] = modulators of MEP2-GFP levels in yeast, primary screen, S. cerevisiae, multiplex flow cytometry (AID 1867);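 also: median GFP channel fluorescence of barcode-gated MEP2-GFP cells measured by flow cytometry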; settings: S. cerevisiae MEP2-GFP strain, 3 h, at 10 µM, stronger effect = higher value, 100% means same as DMSO wells
[3] = modulators of CIT2-GFP expression in yeast, primary screen, S. cerevisiae, GFP fusion, multiplex flow cytometry (AID 1870;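 active = percent response above a set limit, the screen-wide mean plus 3 SD, cut at about 130% in these data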;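 also: barcoded CIT2-GFP strain pooled with four other GFP strains with rapamycin as positive control; median GFP fluorescence per well over plate mean of DMSO wells so 100% = DMSO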); settings: 3 h, at 10 µM, stronger effect = higher value
[4] = modulators of LAP4-GFP expression in yeast, primary screen, S. cerevisiae, multiplex flow cytometry (AID 1873;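 active = GFP signal, as percent of the solvent control, above the screen mean plus 3 SD, about 149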); settings: 3 h, at 10 µM, stronger effect = higher value
[5] = modulators of AGP1-GFP expression in yeast TOR pathway, primary screen, cell-based, multiplex flow cytometry, S. cerevisiae (AID 1887;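 active = GFP signal above the screen-wide mean plus 3 SD, that is over about 124.5% of the solvent control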;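 also: AGP1-GFP fusion strain of S. cerevisiae within a five-strain barcoded multiplex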); settings: 3 h, at 10 µM, stronger effect = higher value
[6] = inhibitors of CD8+ T cell-vesicle binding, pilot screen, LFA-1/ICAM-1 modulator project, MLPCN validation set, flow cytometry (AID 2523;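 active = response below a set limit, under 55% cells CD8-positive and vesicle-bound, and CD8 cells' 90th-percentile brightness under 279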;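 as to vesicle binding response: mean PE anti-B7-1 fluorescence of CD8+ cells relative to row control; 100% = QL9-loaded vesicles with DMSO vehicle in the same plate row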); settings: 2C mouse CD8+ T cells, at 7 µM, stronger effect = lower value; double positive events: measured here: CD8+/vesicle+ event percentage
[7] = target: Integrin beta-1 (Homo sapiens) + Integrin alpha-4 (Homo sapiens) (UniProt P13612+P05556); assay: inhibition of HUTS-21 binding to VLA-4, pilot screen, VLA-4 allosteric modulator project, U937 cells, HUTS-21 mAb, flow cytometry, validation set (AID 2674;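 active = inhibition above 50%, about 3 SD of the validation set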;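 also: antibody binding induced by the VLA-4 ligand LDV present at three times its Kd; 0% = LDV ligand with antibody and no compound and 100% = antibody without LDV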); settings: HUTS-21 LIBS mAb binding, at 6.7 µM, stronger effect = higher value, binding induced by LDV ligand
[8] = superoxide lowering in aged yeast cells, pilot screen, validation compound set (AID 2706;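 active = superoxide response below 65% of plate, a cut near 3 SD across the whole screen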;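 also: yeast exposed to compound for one week at 30 degrees C before staining; 100% = mean of all compound wells on the same plate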); settings: S. cerevisiae aging, superoxide DHE fluorescence; at 10 µM, stronger effect = lower value
[9] = target: Beta-adrenergic receptor kinase 1 (Homo sapiens) (UniProt P25098); assay: GRK2 binders displacing RNA aptamer, biochemical, validation, human GRK2, bead flow cytometry (AID 488806;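 active = aptamer binding inhibition above 30%, about 3 SD of noise from non-fluorescent compounds; inactive = inhibition at or below 30%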); settings: bead-bound GRK2, FAM-aptamer displacement, at 10 µM, stronger effect = higher value
[10] = target: AP-2 complex subunit beta (Homo sapiens) (UniProt P63010); assay: inhibitors of arrestin peptide binding to AP2, pilot screen, biochemical, validation set, GST-AP2 beads, flow cytometry (AID 504541;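 active = inhibition above 54%, about 3 SD of non-fluorescent compounds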;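 also: AP2 carries R879A mutation and is captured from E. coli lysate; bead-bound FITC arrestin peptide fluorescence measuring arrestin peptide binding to AP2; 0% = DMSO wells and 100% = excess unlabeled arrestin peptide control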); settings: FITC arrestin peptide, at 10 µM, stronger effect = higher value, AP2 beta2 appendage fragment, R879A mutant
[11] = yeast V-ATPase proton transport modulators, S. cerevisiae, pHLuorin, HTS validation (AID 504600; in the data active = response above about 15%;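 also: plate controls were DMSO for no effect and reference compound for full effect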); settings: S. cerevisiae pHLuorin cytosolic pH, at 10 µM, stronger effect = higher value
[12] = tested on: anti-desmoglein-3 scFv antibody binding to human DSG3; assay: inhibitors of anti-DSG3 scFv binding to DSG3, pilot screen, biochemical, validation compound set, bead-based, flow cytometry (AID 588368;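 active = binding below the plate cutoff, the plate median minus 3 SD, with a reading above zero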;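 also: signal is the median channel fluorescence of bead-bound GFP antibody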); settings: Protein G beads, DSG3-Fc, scFv-GFP binding, at 10 µM, stronger effect = lower value
[13] = inhibitors of fungal efflux pumps CDR1, CDR2, MDR1, pilot screen, validation compound set, multiplex, phenotypic (AID 588506;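 active = efflux inhibition above 0.42, the validation set average plus 4 SD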;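 also: Nile Red retained in cells so higher fluorescence means more efflux inhibition; 0 = negative control wells and 1 = enniatin B 25 µM full block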); settings: S. cerevisiae pump-expressing triplex, Nile Red efflux flow cytometry; at 10 µM; stronger effect = higher value; the pumps come from Candida albicans
[14] = target: ATP-binding cassette sub-family B member 6 (Homo sapiens) (UniProt Q9NP58); assay: ABCB6 transporter inhibitors, pilot screen, K562-ABCB6 cells, flow cytometry, validation set (AID 588550;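 active = inhibition above the screen-wide mean plus 3 SD, about 51%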;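 also: 0% = DMSO wells and 100% = benzethonium chloride 70 µM positive control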); settings: K562-ABCB6 porphyrin accumulation, 1 h, at 10 µM, stronger effect = higher value
[15] = promoters of myeloid differentiation in arrested cells, primary screen, cell-based, GFP/MAC1 double positive, flow cytometry, validation set (AID 588685;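 active = differentiation response of at least 50%, scaled between solvent and reference control, from cells with both markers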;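 also: compound exposure lasts four days before antibody staining and flow analysis; 0% = DMSO wells and 100% = 5 µM fulvestrant positive control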); settings: ER-HoxA9 marrow cells, stronger effect = higher value, normalized: vehicle 0, fulvestrant 100

Chain of Beta-adrenergic receptor kinase 1 (Homo sapiens) (P25098 whole entry, looked up): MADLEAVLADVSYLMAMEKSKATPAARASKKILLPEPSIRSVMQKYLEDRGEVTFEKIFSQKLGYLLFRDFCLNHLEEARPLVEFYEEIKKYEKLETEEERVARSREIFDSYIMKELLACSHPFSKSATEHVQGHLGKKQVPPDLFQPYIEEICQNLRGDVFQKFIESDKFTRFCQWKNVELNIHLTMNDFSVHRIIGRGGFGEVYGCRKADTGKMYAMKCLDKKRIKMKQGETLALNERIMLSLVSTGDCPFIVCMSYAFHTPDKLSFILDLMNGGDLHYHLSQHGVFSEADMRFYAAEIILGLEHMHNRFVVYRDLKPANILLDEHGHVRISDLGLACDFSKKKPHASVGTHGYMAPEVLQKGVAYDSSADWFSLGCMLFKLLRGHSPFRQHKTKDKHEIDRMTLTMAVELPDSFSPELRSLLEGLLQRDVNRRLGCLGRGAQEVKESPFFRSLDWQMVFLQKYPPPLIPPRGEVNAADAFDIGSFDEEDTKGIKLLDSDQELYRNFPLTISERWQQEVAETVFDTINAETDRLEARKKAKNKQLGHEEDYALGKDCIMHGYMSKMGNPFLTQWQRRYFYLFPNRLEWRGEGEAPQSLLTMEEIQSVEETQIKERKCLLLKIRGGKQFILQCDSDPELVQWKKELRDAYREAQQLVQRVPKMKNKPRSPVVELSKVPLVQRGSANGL
Chain of ATP-binding cassette sub-family B member 6 (Homo sapiens) (Q9NP58 whole entry, looked up): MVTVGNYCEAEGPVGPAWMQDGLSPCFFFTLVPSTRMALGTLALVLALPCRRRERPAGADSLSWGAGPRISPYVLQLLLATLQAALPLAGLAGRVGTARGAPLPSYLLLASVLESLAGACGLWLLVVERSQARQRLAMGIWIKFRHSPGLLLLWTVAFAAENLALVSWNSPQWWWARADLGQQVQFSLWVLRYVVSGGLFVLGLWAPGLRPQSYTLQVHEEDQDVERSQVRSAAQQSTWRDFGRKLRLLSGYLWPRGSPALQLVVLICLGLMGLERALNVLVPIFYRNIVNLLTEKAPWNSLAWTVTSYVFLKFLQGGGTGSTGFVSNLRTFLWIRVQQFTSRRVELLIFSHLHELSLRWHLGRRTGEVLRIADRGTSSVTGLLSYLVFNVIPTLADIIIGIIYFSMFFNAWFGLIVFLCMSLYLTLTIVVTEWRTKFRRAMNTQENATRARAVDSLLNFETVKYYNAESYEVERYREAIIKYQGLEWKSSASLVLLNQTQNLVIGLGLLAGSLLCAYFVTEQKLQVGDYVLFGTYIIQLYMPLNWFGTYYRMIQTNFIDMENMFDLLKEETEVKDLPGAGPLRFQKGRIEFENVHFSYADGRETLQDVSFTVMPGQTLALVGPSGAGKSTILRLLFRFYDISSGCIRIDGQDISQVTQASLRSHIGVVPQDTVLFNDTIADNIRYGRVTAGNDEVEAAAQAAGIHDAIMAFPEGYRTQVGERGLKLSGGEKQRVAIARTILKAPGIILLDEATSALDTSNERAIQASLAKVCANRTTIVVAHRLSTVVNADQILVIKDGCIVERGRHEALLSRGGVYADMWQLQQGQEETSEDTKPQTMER
Chain of AP-2 complex subunit beta (Homo sapiens) (P63010 whole entry, looked up, the tested form may be a part, one chain of several): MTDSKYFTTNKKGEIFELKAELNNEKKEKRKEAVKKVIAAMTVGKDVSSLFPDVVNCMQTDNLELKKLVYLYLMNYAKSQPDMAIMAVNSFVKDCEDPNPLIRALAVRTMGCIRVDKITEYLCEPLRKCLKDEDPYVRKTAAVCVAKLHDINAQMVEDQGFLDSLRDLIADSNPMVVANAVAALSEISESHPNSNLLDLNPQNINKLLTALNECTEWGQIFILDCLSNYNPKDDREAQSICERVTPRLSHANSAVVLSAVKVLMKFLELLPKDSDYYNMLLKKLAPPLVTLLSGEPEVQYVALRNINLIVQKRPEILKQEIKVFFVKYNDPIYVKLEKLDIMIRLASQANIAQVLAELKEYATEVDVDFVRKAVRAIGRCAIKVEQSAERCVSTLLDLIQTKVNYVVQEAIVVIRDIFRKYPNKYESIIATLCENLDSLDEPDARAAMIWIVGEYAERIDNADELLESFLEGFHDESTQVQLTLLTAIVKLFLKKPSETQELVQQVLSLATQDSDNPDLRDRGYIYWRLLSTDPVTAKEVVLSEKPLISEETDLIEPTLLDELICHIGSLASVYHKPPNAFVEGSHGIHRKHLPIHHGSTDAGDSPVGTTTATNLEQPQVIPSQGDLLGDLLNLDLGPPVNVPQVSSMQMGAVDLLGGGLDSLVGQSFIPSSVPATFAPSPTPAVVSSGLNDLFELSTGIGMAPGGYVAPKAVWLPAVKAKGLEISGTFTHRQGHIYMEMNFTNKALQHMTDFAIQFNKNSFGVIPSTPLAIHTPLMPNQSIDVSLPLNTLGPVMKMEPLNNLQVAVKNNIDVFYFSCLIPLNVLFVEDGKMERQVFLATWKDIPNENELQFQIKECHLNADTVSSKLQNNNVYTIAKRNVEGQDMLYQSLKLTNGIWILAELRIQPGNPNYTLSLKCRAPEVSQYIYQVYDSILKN
Chain of Integrin beta-1 (Homo sapiens) + Integrin alpha-4 (Homo sapiens) (P05556 whole entry, looked up): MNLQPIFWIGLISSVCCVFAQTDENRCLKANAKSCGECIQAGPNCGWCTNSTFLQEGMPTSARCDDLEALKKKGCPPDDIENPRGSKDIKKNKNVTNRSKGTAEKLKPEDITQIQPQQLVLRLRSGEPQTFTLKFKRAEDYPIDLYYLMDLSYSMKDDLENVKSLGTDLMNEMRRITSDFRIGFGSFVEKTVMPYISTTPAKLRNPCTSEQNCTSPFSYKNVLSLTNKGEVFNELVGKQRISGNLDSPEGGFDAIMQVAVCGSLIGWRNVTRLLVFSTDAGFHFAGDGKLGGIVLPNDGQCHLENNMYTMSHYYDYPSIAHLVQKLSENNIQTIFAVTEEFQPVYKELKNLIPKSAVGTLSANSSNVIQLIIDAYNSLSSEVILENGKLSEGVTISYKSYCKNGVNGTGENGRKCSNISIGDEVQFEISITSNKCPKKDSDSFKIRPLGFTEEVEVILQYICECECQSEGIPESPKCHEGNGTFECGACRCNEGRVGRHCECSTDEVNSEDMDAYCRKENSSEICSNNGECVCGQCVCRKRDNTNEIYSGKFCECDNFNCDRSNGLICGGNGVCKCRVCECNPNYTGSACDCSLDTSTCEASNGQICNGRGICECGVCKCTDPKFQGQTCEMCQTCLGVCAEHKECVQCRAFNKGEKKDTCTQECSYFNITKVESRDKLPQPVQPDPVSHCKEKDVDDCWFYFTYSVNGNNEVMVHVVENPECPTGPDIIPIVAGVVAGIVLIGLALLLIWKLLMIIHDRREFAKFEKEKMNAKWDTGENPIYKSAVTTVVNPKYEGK
Chain of Integrin beta-1 (Homo sapiens) + Integrin alpha-4 (Homo sapiens) (P13612 whole entry, looked up): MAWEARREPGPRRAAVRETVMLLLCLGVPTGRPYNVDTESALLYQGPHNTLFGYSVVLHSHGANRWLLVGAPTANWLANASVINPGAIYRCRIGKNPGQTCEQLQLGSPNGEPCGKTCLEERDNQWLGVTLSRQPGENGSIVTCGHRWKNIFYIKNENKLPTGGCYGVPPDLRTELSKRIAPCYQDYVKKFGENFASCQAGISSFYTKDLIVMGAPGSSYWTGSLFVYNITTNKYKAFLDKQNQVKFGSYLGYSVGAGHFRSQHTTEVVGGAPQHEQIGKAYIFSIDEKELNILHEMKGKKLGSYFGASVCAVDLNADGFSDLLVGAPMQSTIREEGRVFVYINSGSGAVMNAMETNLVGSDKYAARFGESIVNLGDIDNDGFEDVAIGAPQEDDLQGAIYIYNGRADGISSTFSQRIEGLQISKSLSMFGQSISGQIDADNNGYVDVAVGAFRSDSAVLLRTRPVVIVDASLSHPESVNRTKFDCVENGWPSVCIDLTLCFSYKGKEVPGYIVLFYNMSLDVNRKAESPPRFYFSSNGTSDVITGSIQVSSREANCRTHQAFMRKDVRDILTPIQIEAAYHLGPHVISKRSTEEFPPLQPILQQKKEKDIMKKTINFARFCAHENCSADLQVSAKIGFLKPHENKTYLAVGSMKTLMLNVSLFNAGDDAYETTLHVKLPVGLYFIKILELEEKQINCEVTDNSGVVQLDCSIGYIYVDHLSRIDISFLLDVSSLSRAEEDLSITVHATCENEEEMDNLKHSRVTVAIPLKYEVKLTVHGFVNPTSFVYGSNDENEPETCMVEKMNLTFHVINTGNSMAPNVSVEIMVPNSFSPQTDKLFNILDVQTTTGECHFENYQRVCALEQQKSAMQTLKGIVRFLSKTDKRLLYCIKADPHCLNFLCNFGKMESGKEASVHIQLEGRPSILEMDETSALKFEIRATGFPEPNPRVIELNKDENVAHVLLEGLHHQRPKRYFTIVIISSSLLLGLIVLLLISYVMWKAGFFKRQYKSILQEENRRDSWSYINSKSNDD

Row | SMILES | percent of DMSO control GFP [1] | GFP response vs DMSO [2] | percent response of DMSO control [3] | GFP response vs DMSO [4] | GFP response, % of DMSO [5] | double positive events [6] | vesicle binding response [6] | inhibition [7] | superoxide response (% of plate) [8] | aptamer binding inhibition [9] | inhibition [10] | response [11] | binding (% of control) [12] | efflux inhibition (fraction of control) [13] | inhibition [14] | differentiation response [15]
1 | CC(=O)Oc1cc(C(C)C)c(OCCN(C)C)cc1C | 103% (inactive) | 104% (inactive) | 94.9% (inactive) | 97.4% (inactive) | 99.9% (inactive) | 52.8% | 152% (inactive) | -0.24% (inactive) | 106% (inactive) | 6% (inactive) | -9.83% (inactive) | 8.27% (inactive) | 95.2% (inactive) | 0.1 (inactive) | 10% (inactive) | 19.2% (inactive)
2 | Cc1oc2cc(O)ccc2c(=O)c1Oc1ccccc1Br | 96.9% (inactive) | 108% (inactive) | 93% (inactive) | 102% (inactive) | 98.1% (inactive) | 54.8% | 172% (inactive) | -12.4% (inactive) | 101% (inactive) | 6% (inactive) | 4.89% (inactive) | 1.47% (inactive) | 102% (inactive) | -0.31 (inactive) | 9% (inactive) | -13.1% (inactive)
3 | O=C1CCCN1CCCn1cnc2c([nH]c3ccc(F)cc32)c1=O | 105% (inactive) | 104% (inactive) | 101% (inactive) | 89.3% (inactive) | 101% (inactive) | 57.6% | 124% (inactive) | 10.9% (inactive) | 114% (inactive) | -1% (inactive) | -10.6% (inactive) | 1.63% (inactive) | 100% (inactive) | -0.28 (inactive) | 10% (inactive) | -27.6% (inactive)
4 | CN1C(=O)C(O)(CC(=O)/C=C/C=C/c2ccccc2)c2ccccc21 (stereo not given) | 104% (inactive) | 98.9% (inactive) | 104% (inactive) | 94.3% (inactive) | 98.1% (inactive) | 54.8% | 153% (inactive) | -0.24% (inactive) | 102% (inactive) | 2% (inactive) | -6.66% (inactive) | 0.35% (inactive) | 99% (inactive) | 0.06 (inactive) | 5% (inactive) | -18% (inactive)
5 | CC(C)Cn1c(=S)[nH]c2cc(C(=O)O)ccc2c1=O | 105% (inactive) | 97.9% (inactive) | 108% (inactive) | 84.3% (inactive) | 98.5% (inactive) | 61% | 197% (inactive) | -1.17% (inactive) | 106% (inactive) | 4% (inactive) | -1.44% (inactive) | -0.3% (inactive) | 96.7% (inactive) | -0.01 (inactive) | 2% (inactive) | -26% (inactive)
6 | O=C(O)c1cccnc1 | 103% (inactive) | 105% (inactive) | 96.9% (inactive) | 101% (inactive) | 105% (inactive) | 54.3% | 137% (inactive) | 13.8% (inactive) | 94.8% (inactive) | 4% (inactive) | -4.36% (inactive) | 4.12% (inactive) | 101% (inactive) | 0.29 (inactive) | 16% (inactive) | 20.8% (inactive)
7 | COc1cccc(OCc2cc(C3Nc4ccccc4C(=O)N3Cc3ccco3)ccc2OC)c1 (stereo not given) | 106% (inactive) | 99.9% (inactive) | 104% (inactive) | 92.3% (inactive) | 88.9% (inactive) | 53.2% | 127% (inactive) | 3.49% (inactive) | 99.1% (inactive) | 4% (inactive) | -4.8% (inactive) | 0% (inactive) | 96.5% (inactive) | 0.03 (inactive) | 3% (inactive) | -9.89% (inactive)
8 | O=S(=O)(NCCCCCNS(=O)(=O)c1ccccc1)c1ccccc1 | 104% (inactive) | 105% (inactive) | 95.9% (inactive) | 92.3% (inactive) | 92.8% (inactive) | 57.2% | 127% (inactive) | -13.3% (inactive) | 104% (inactive) | -3% (inactive) | 3.03% (inactive) | 1.49% (inactive) | 103% (inactive) | 0.56 (active) | 10% (inactive) | -11.5% (inactive)
9 | CCCCNc1cc(C(=O)O)cc(S(N)(=O)=O)c1Oc1ccccc1 | 102% (inactive) | 103% (inactive) | 97.9% (inactive) | 89.3% (inactive) | 102% (inactive) | 52.3% | 179% (inactive) | 16.6% (inactive) | 96.1% (inactive) | 6% (inactive) | 1.29% (inactive) | 10.1% (inactive) | 99.5% (inactive) | 0.06 (inactive) | 11% (inactive) | -9.89% (inactive)
10 | CCCCC1C(=O)N(c2ccccc2)N(c2ccccc2)C1=O | 98.1% (inactive) | 117% (inactive) | 101% (inactive) | 89.7% (inactive) | 97.5% (inactive) | 66% | 258% (inactive) | 3.55% (inactive) | 94.9% (inactive) | 0% (inactive) | 33.1% (inactive) | -1.74% (inactive) | 111% (inactive) | -0.06 (inactive) | 8% (inactive) | 17.2% (inactive)
